Experimental data from ChEMBL document CHEMBL4513146, “CO-ADD screening of Karazin Kharkiv National University (Ukraine) compounds”.
Results with a measured potency or affinity are listed apart.

Key:
Klebsiella pneumoniae = settings: Concentration 32 ug.mL-1;; ASSAY_TEST Inhibition of Bacterial Growth; detection method Absorption (OD600); MEDIA CAMHB; plate type 384well; NBS; CORNING #3640; time 18 hr
Candida albicans = settings: Concentration 32 ug.mL-1; ASSAY_TEST Inhibition of Fungal Growth; detection method Absorption (OD530)
Cryptococcus neoformans = settings: Concentration 32 ug.mL-1; ASSAY_TEST Inhibition of Fungal Growth; detection method Resazurin; Absorption (OD600-OD570); plate type 384well; NBS; CORNING #3640

## COc1ccc(NC(=O)Cn2nc3ccc(SC4CCCCC4)nn3c2=O)cc1OC
Klebsiella pneumoniae
  Inhibition: 8.74%
Candida albicans
  Inhibition: 4.98%
Cryptococcus neoformans
  Inhibition: -24.6%

## COC(=O)c1ccc(CN(c2ccc(F)cc2)S(=O)(=O)c2cccn3c(C)nnc23)o1
Klebsiella pneumoniae
  Inhibition: 11.43%
Candida albicans
  Inhibition: 3.23%
Cryptococcus neoformans
  Inhibition: -7.89%

## Cc1c(Cl)cccc1-n1ccn2c(=O)n(Cc3ccccc3Cl)nc2c1=O
Klebsiella pneumoniae
  Inhibition: -1.96%
Candida albicans
  Inhibition: -2.16%
Cryptococcus neoformans
  Inhibition: -12.25%

## COc1cccc(-c2noc(Cn3nc4ccc(-c5ccccc5)nn4c3=O)n2)c1OC
Klebsiella pneumoniae
  Inhibition: 1.06%
Candida albicans
  Inhibition: 2.21%
Cryptococcus neoformans
  Inhibition: -2.99%

## COc1ccc(-c2cc3c4nnc(SCC(=O)Nc5ccc(C)c(F)c5)n4ccn3n2)cc1
Klebsiella pneumoniae
  Inhibition: 1.13%
Candida albicans
  Inhibition: 19.06%
Cryptococcus neoformans
  Inhibition: -5.86%

## Cc1nnc2ccc(S(=O)(=O)N(Cc3ccc(F)cc3)c3ccc4c(c3)OCO4)cn12
Klebsiella pneumoniae
  Inhibition: 13.79%
Candida albicans
  Inhibition: 1.73%
Cryptococcus neoformans
  Inhibition: -7.24%

## COc1ccc(NC(=O)Cn2nc3cc(C)nc(Nc4ccc(F)c(C)c4)n3c2=O)cc1
Klebsiella pneumoniae
  Inhibition: 10.41%
Candida albicans
  Inhibition: 4.68%
Cryptococcus neoformans
  Inhibition: -7.34%

## Cn1c(=O)c2ccc(C(=O)NC3CCCC3)cc2n2c(SCc3c(F)cccc3Cl)nnc12
Klebsiella pneumoniae
  Inhibition: 14.92%
Candida albicans
  Inhibition: 3.13%
Cryptococcus neoformans
  Inhibition: -23.81%

## O=C(Cn1nc2c(SC3CCCCC3)nccn2c1=O)N1CCN(c2ccccc2)CC1
Klebsiella pneumoniae
  Inhibition: 7.42%
Candida albicans
  Inhibition: 1.71%
Cryptococcus neoformans
  Inhibition: -1.45%

## COc1ccc(NC(=O)Cn2nc3c(N4CCCC4)nccn3c2=O)cc1
Klebsiella pneumoniae
  Inhibition: 6.93%
Candida albicans
  Inhibition: 1.38%
Cryptococcus neoformans
  Inhibition: -6.3%

## Cc1cccc(-c2nc(CSc3nc4ccccc4n4c(C)nnc34)c(C)o2)c1
Klebsiella pneumoniae
  Inhibition: 10.71%
Candida albicans
  Inhibition: 3.22%
Cryptococcus neoformans
  Inhibition: -23.71%

## COc1ccc(NC(=O)Cn2nc3c4cc(-c5ccc(C)c(C)c5)nn4ccn3c2=O)cc1OC
Klebsiella pneumoniae
  Inhibition: 13.24%
Candida albicans
  Inhibition: 0.2%
Cryptococcus neoformans
  Inhibition: -30.03%

## COC(=O)c1sccc1NC(=O)Cn1nc2c(Oc3ccc(C)cc3)nc3ccccc3n2c1=O
Klebsiella pneumoniae
  Inhibition: 13.09%
Candida albicans
  Inhibition: 3.6%
Cryptococcus neoformans
  Inhibition: -31.95%

## CCc1ccccc1Sc1nccn2c(=O)n(CC(=O)Nc3cccc(C)c3)nc12
Klebsiella pneumoniae
  Inhibition: 4.48%
Candida albicans
  Inhibition: -0.7%
Cryptococcus neoformans
  Inhibition: -3.25%

## COc1cc(OC)c(NC(=O)Cn2nc3ccc(Sc4ccc(C)cc4)nn3c2=O)cc1Cl
Klebsiella pneumoniae
  Inhibition: -1.47%
Candida albicans
  Inhibition: 29.33%
Cryptococcus neoformans
  Inhibition: -7.45%

## O=c1c2sccc2n2c(=O)n(Cc3cccc(F)c3)nc2n1Cc1cccs1
Klebsiella pneumoniae
  Inhibition: -6.06%
Candida albicans
  Inhibition: 36.13%
Cryptococcus neoformans
  Inhibition: -19.84%

## Cc1cc(C)cc(Nc2nc(C)cc3nn(CC(=O)Nc4ccc(Cl)cc4)c(=O)n23)c1
Klebsiella pneumoniae
  Inhibition: 13.53%
Candida albicans
  Inhibition: 5.41%
Cryptococcus neoformans
  Inhibition: -4.1%

## O=C(CSc1nc2ccccc2n2cnnc12)Nc1ccc2c(c1)OCO2
Klebsiella pneumoniae
  Inhibition: 0.58%
Candida albicans
  Inhibition: 2.55%
Cryptococcus neoformans
  Inhibition: -24.91%

## Cc1ccc(Cl)cc1NC(=O)Cn1nc2c(SC3CCCCC3)nccn2c1=O
Klebsiella pneumoniae
  Inhibition: 10.4%
Candida albicans
  Inhibition: -0.14%
Cryptococcus neoformans
  Inhibition: -28.24%

## O=c1c2sccc2n2c(=O)n(Cc3ccc(Br)cc3)nc2n1Cc1cccs1
Klebsiella pneumoniae
  Inhibition: -4.09%
Candida albicans
  Inhibition: 49.64%
Cryptococcus neoformans
  Inhibition: -28.37%

## O=c1c2sccc2n2c(=O)n(Cc3c(F)cccc3Cl)nc2n1CCc1ccccc1
Klebsiella pneumoniae
  Inhibition: 4.07%
Candida albicans
  Inhibition: 1.94%
Cryptococcus neoformans
  Inhibition: -23.82%

## CCCn1c(=O)c2sccc2n2c(=O)n(CC(=O)c3ccccc3)nc12
Klebsiella pneumoniae
  Inhibition: 3.65%
Candida albicans
  Inhibition: 4.43%
Cryptococcus neoformans
  Inhibition: -9.13%

## C=Cc1ccc(CN(c2ccc3c(c2)OCO3)S(=O)(=O)c2ccc3nncn3c2)cc1
Klebsiella pneumoniae
  Inhibition: 11.26%
Candida albicans
  Inhibition: 1.71%
Cryptococcus neoformans
  Inhibition: -6.68%

## Cc1cccc(NC(=O)Cn2nc3c4cc(-c5ccc(F)cc5)nn4ccn3c2=O)c1C
Klebsiella pneumoniae
  Inhibition: 6.39%
Candida albicans
  Inhibition: 16.67%
Cryptococcus neoformans
  Inhibition: -22.65%

## Cc1ccc(Oc2nccn3c(=O)n(CC(=O)Nc4ccc(C)cc4Br)nc23)cc1
Klebsiella pneumoniae
  Inhibition: 1.71%
Candida albicans
  Inhibition: 0.3%
Cryptococcus neoformans
  Inhibition: -4.1%

## CC1CC(C)CN(c2nccn3c(=O)n(CC(=O)NCc4ccccc4Cl)nc23)C1 (centres undefined)
Klebsiella pneumoniae
  Inhibition: 9.46%
Candida albicans
  Inhibition: -0.66%
Cryptococcus neoformans
  Inhibition: -5.61%

## Cc1ccc(CNC(=O)CSc2nnc3c(=O)n(-c4ccccc4)ccn23)cc1
Klebsiella pneumoniae
  Inhibition: 13.24%
Candida albicans
  Inhibition: 3.44%
Cryptococcus neoformans
  Inhibition: -18.23%

## CCOc1ccccc1NC(=O)Cn1nc2c(Oc3cccc(OC)c3)nccn2c1=O
Klebsiella pneumoniae
  Inhibition: 8.86%
Candida albicans
  Inhibition: 0.7%
Cryptococcus neoformans
  Inhibition: -8.27%
